hNpr1 antagonist – blocks ANP-stimulated signaling of human Npr1 receptor; P16066; HEK293 hNpr1 GloSensor cGMP, ANP-stimulated luminescence; Potency, µM (series often up to 46.3 µM), without a hit: at the top dose activity change, negative = inhibition, usual class: inhibitors; hit rate 1.6% among 76,000; AID 1347048; calls by dose curve; also: nearly all actives have a fitted effect of over 60% in size
Target sequence (P16066 whole entry, looked up): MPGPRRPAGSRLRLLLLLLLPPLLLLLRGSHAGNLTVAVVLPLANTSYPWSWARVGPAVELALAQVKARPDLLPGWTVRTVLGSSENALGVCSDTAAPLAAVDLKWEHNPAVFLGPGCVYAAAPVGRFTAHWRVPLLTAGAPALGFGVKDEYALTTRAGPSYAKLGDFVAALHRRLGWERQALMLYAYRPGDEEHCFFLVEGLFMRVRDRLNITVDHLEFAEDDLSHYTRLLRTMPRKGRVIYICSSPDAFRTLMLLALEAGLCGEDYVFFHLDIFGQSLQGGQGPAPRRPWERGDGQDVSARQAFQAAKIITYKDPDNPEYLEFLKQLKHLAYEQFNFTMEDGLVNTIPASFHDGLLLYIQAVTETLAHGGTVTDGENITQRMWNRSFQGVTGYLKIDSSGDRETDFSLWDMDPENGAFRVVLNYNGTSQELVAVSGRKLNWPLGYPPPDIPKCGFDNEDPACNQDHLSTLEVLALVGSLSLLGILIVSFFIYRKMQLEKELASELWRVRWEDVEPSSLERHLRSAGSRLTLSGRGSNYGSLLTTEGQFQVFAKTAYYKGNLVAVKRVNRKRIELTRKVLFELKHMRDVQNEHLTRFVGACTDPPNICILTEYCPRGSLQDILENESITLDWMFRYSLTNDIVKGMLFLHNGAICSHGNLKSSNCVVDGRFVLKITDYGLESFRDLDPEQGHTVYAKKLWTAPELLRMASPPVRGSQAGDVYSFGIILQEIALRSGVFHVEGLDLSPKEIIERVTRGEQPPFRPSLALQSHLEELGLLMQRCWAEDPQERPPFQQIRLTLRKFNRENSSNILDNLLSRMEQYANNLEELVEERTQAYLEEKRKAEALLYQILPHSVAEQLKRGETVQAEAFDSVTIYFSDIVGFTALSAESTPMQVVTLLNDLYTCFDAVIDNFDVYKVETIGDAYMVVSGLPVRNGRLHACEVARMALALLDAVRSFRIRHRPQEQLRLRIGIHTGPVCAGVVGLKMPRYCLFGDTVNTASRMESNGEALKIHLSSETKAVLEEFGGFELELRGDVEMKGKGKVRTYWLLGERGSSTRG
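Compound pre-incubated 30 min at room temperature on GloSensor-loaded HEK293 cells stably carrying hNpr1 and the pGS-40F cGMP biosensor. Stimulation uses hNppA at 0.1 nM final; luminescence is taken at baseline and 20 min post-agonist.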
Luciferase inh – inhibitors of firefly (Photinus pyralis) luciferase | P08659 | AID 1347043 | purified P. pyralis luciferase, luminescence, biochemical | Potency, µM (titrated, usually from 115 µM), usual class: inhibitors | hit rate 2.5% among 76,000; also: nearly all actives have a fitted effect of over 65% in size
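FLuc 10nM, D-luciferin 10uM, ATP 10uM, Mg acetate 10mM, Tris acetate pH 7.5, Tween/BSA; cpd qHTS; enzyme added last; CCD luminescence.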
HEK cytotox – HEK 293 cell cytotoxicity. AID 1345083. Potency, µM (top dose mostly 115 µM), for the others: at the highest dose activity change, negative = cytotoxicity, most hits filed as inhibitors. hit rate 6.6% among 94,000. HEK 293 viability, ATP luminescence (CellTiter-Glo), 48-72 h; also: nearly all actives have a fitted effect of over 60% in size
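Cytotoxicity was scored by loss of ATP-coupled luminescence (CellTiter-Glo) in HEK 293 cells. Compound treatment ran 48 or 72 hr at 37 degree Celsius, 5% CO2, 95% humidity.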
3T3 cytotox – kills NIH 3T3 cells; NIH 3T3 viability, CellTiter-Glo ATP luminescence, 48-72 h; Potency, µM (top dose mostly 96.7 µM), for inactives: top-dose activity change, negative = cytotoxicity, actives largely listed as inhibitors; hit rate 4.3% among 94,000; also: nearly all actives have a fitted effect of over 55% in size
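Cytotoxicity was measured by CellTiter-Glo ATP luminescence after 48 or 72 h compound exposure at 37 °C. Mouse NIH 3T3 fibroblasts were seeded at 400 cells/well and dosed by 23 nL pin transfer.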
Starred values were filed as active, the others as inactive; i = inactive; ? = inconclusive; / = no result shown; [ ] = another dose, or the depositor's remark. A selection: hits, their analogues and other compounds. The true share with any hit is near 11%. Unless noted, calls follow the shape of the dose curve; as a rule, active = well fitted curve in the direction sought with a large enough effect; inconclusive = small, poorly fitted or top-dose-only effect, or another doubt; inactive = no such curve, though single readings can be large; an effect the other way counts as inactive or inconclusive. % is scaled to controls: 0 for no effect and ±100 for the full control effect; potency is read from the fitted curve at half-maximal effect.

SMILES	hNpr1 antagonist	Luciferase inh	HEK cytotox	3T3 cytotox
CC(C)CC(=O)N1CCC(N2C(=O)C3(CCCC3)C2c2ccccc2)CC1 (stereo not drawn)	-3.2%	i	?	44.7µM*
O=[S+]([O-])(Nc1nncs1)c1ccc2c(c1)OCCN(Cc1cncc(F)c1)C2	-3.1%[70.6 µM]	i	-21.8%[172 µM]	28.2µM*
Cc1cc2nc3n(c(=O)c2n1CC(=O)Nc1cccc(Cl)c1)CCC3	-16.0%	i	-23.8%	-26.1%
COc1ccccc1CN1CC(c2noc(-c3sccc3C)n2)CC1=O (stereo not drawn)	7.8%	i	39.8µM*	?
CC(C)C[C@@H]1N[C@H](C(=O)NCC2CC2)Cc2cn(Cc3ccccn3)c3cccc1c23	-17.8%[70.6 µM]	i	44.7µM*	39.8µM*
COc1ccc(F)cc1-c1cccc(C(=O)NCCN[S+](=O)([O-])CCC(F)(F)F)c1	/	/	79.4µM*	?
COc1cccc(CCC(=O)N2CCC(Oc3ccc(-c4noc(C5CC5)n4)cc3)C2)c1 (stereo not drawn)	?	i	?	?
NC(=O)CNC(=O)c1cc2n(n1)CC(c1ccc(Br)cc1)OC2 (stereo not drawn)	5.6%	i	1.5%	-5.2%
O=C(C[C@@H]1O[C@H](CNCc2ccc(F)cc2)[C@@H](O)[C@H]1O)NCCN1CCOCC1	1.7%[70.6 µM]	i	i	?
O=C(N[C@H]1CO[C@H]2[C@@H]1OC[C@@H]2n1cc(CC2CCCCC2)nn1)C1CC1	-14.9%[70.6 µM]	i	-26.6%[172 µM]	31.6µM*
CN1CCN(Cc2ccc(-c3cnc4c(OCc5ccccc5)nccn34)cc2)CC1	?	31.6µM*	?	?
Oc1ccccc1CN1CCNc2cnc(Nc3ccccc3)cc2C1	?	i	?	?
COC(=O)CNC(=O)c1ccc(-c2ccc(OC)nn2)cc1	/	/	-3.4%[172 µM]	-13.7%[138 µM]
Cn1nc(C(=O)N2CCC3(CC2)CC(OCC2CC2)CCO3)c2ccccc21 (stereo not drawn)	3.2%	i	?	-22.3%
COCCn1nc2n(c1=O)CCN(C(=O)COc1ccc(Cl)cc1C)CC2	-2.5%	i	?	-14.9%
COCCCNC(=O)c1cccc2c1CCN2C(=O)Nc1cccc(C)c1	2µM*	0.316µM*	?	?
O=c1cc(N2CCOCC2)oc2c(N3CCOCC3)nccc12	6.3%[70.6 µM]	i	?	39.8µM*
c1ccc(-c2noc(-c3ccccc3OC3CNC3)n2)cc1	?	22.4µM*	?	28.2µM*
Cc1cc2nc3n(c(=O)c2n1CC(=O)Nc1cccc(Cl)c1)CCCCC3	-16.5%	i	?	?
O=c1n(-c2ccncc2)nc2n1CCN(Cc1ccc(OC(F)(F)F)cc1)C2	?	i	22.4µM*	?
CCN(CCn1cccn1)C(=O)c1ccc2nc(-c3ccc(F)cc3)cn2c1	0.6%	i	?	0.8%
COc1ccc(OC)c(S(=O)(=O)N2CCc3nc(-c4ccccc4)[nH]c3C2)c1	/	/	?	-20.5%
O=C(Cn1nc2n(c1=O)CCCCC2)Nc1ccc(C(F)(F)F)cc1	3.1%	i	-3.6%	?
CCOC(=O)C(C)N1CCOc2c(O)cc(-c3cccc(Cl)c3)cc2C1 (stereo not drawn)	?	i	44.7µM*	?
Cc1noc(C)c1-c1cc2c(cc(C)n2C)c(-c2cccnc2)n1	4.4%[70.6 µM]	i	?	?
SMILES	hNpr1 antagonist	Luciferase inh	HEK cytotox	3T3 cytotox
COc1ccc(-c2nc(C3CC3)nc3c2CN([S+](=O)([O-])c2cccs2)CC3)cc1	/	/	-28.1%	?
Cc1nn(-c2ccccc2)c2c1C(C)N(CC1CN(C(=O)c3ccc(C(F)(F)F)cc3)C1)C2=O (stereo not drawn)	/	/	-29.2%	2.0%
COc1ccc(-c2cccc(C(=O)N3CCC(NC(=O)Cc4ccccc4)CC3)c2)nn1	/	/	-4.8%	?
O=C(C1CC1)N1CCC2(CC1)CCN(Cc1cccs1)c1ccccc1O2	2.4%	i	35.5µM*	?
COc1ccccc1NC(=O)c1cnc(-c2ccc(F)cc2)nc1-c1ccncc1	-14.0%	i	0.8%	i
CCOCC1(C)COc2ccc(C(=O)NCc3cc(OC)cc(OC)c3)cc2N1 (stereo not drawn)	-21.7%[70.6 µM]	i	?	-9.5%[138 µM]
O=C(c1ccc(F)cc1)N1Cc2[nH]cnc2C[C@H]1c1nc(-c2ccc3c(c2)OCO3)no1	-18.5%[70.6 µM]	31.6µM*	?	?
CCN(Cc1ccc(C)o1)C(=O)c1ccc2nc(-c3ccc(F)cc3)cn2c1	-14.5%	39.8µM*	?	?
Clc1ccc(-c2ccc(CN3CC[C@H]4CC[C@@H](C3)N4)o2)cc1	-11.8%	?	28.2µM*	28.2µM*
O=c1cc(N2CCOCC2)oc2c(Nc3ccccn3)nccc12	4.6%[70.6 µM]	i	-20.6%[172 µM]	?
O=C(NC1CCCN(c2ccc3nnc(-c4ccccc4)n3n2)C1)c1ccc(Cl)nc1 (stereo not drawn)	/	/	28.2µM*	?
CC1=C[C@@H](CNC(=O)c2ccncc2)[C@H](C(C)C)C[C@H]1Cc1nnc(-c2ccncc2)o1	?	i	79.4µM*	?
O=C1COc2ccc(N3CCCC3)nc2CN1Cc1ccccc1	-20.4%[70.6 µM]	i	?	?
COc1ccc(Nc2cnc3ccc(-c4ccccc4)nn23)cc1OC	-12.5%[70.6 µM]	i	63.1µM*	?
COC(=O)CNC(=O)c1nc(-c2cc(Cl)cc(Cl)c2)c2ccccn12	-24.7%	i	35.5µM*	-15.1%
Cc1ccc(-c2noc(CCCC(=O)N3CCC(c4nc(C(=O)N5CCCC5)c(C)o4)CC3)n2)cc1	/	/	35.5µM*	?
COc1ccc(-c2cn3cc(C(=O)NCc4ccc(Cl)cc4)nc3s2)cc1	/	/	-22.0%	-10.5%
COCCNc1nccc(C2(c3ccccc3Cl)CCNCC2)n1	2.1%	i	?	-20.1%
COc1ccccc1-c1cc(C(=O)Nc2cccc(C(F)(F)F)c2)c2cnn(C)c2n1	/	/	14.1µM*	?
COc1ccc(-n2c(=O)c3c(n2Cc2ccccc2)CN(C(=O)C(C)C)CC3)cc1	-7.9%[70.6 µM]	i	-3.8%[172 µM]	10µM*
O=C(Cc1ccc(Cl)cc1)N1CCC(c2n[nH]c(=O)n2-c2ccccc2)CC1	10.4%	i	-1.9%	31.6µM*
CCOC(=O)[C@@H]1CN(C(=O)OC)[C@H]2c3ccc(OC)cc3O[C@@H]12	/	/	?	-13.0%
CCOc1cccc(NC(=O)c2cc(-c3ccc(C(F)(F)F)cc3)nc3c2cnn3C)c1	/	/	-22.7%	?
O=C1c2c(nc(CNCc3ccc4c(c3)OCO4)n2Cc2ccccc2)NCCN1Cc1ccccc1F	-2.2%	i	?	?
